L3MBTL1 inh-1 = inhibitors of human L3MBTL1; AlphaScreen L3MBTL1–H3K9me1 peptide binding; Potency, µM (doses to about 57.1 µM), usual class: inhibitors; Q9Y468; 230,000 tested, 0.66% active; further: nearly all actives have a fitted effect of over 60% in size
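AlphaScreen assay: L3MBTL1 (50 nM final) was preincubated 30 min at room temperature with biotinylated H3(1-15)K9me1 peptide (75 nM final), then 30 min with library compounds; streptavidin donor and nickel chelate acceptor beads (10 ug/mL final) added, 30 min dark.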
FEN1 inh-1 = human FEN1 inhibition. P39748. Recombinant FEN1 flap cleavage, fluorescence, 15 min. Potency, µM (series often up to 114 µM), most hits filed as inhibitors. 390,000 tested, 0.35% active; further: nearly all actives have a fitted effect of over 65% in size
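Recombinant FEN1 (10 nM) was preincubated with pin-transferred compounds for 15 min at room temperature, then flap DNA substrate (50 nM final) was added. Plates were read at 0 and 15 min, and normalized concentration–response data were fitted to a four-parameter Hill equation.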
RECQ1 inh-1 = RECQ1 (human) helicase inhibition; Potency, µM (titrated, usually from 57.3 µM), usual class: inhibitors; P46063; RECQ1 DNA unwinding, red fluorescence kinetic read; 240,000 tested, 0.54% active; AID 2549; further: nearly all actives have a fitted effect of over 30% in size
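50 nM RECQ1T1 preincubated 15 min with compound in Tris pH 8.0 buffer with MgCl2, DTT, Tween-20 and 2.5 ug/ml poly(dI-dC); started with 200 nM TAMRA/BHQ-2 forked duplex and 2 mM ATP. Unwinding read as fluorescence (525/598 nm), two reads 2 h apart.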
BLM helicase inh-1 = blocks DNA unwinding by human BLM helicase | AID 2528 | Potency, µM (series often up to 56.1 µM), most hits filed as inhibitors | 350,000 tested, 0.2% active | recombinant BLM DNA unwinding, fluorescence dequenching; further: nearly all actives have a fitted effect of over 35% in size
Target sequence (P54132 whole entry, looked up): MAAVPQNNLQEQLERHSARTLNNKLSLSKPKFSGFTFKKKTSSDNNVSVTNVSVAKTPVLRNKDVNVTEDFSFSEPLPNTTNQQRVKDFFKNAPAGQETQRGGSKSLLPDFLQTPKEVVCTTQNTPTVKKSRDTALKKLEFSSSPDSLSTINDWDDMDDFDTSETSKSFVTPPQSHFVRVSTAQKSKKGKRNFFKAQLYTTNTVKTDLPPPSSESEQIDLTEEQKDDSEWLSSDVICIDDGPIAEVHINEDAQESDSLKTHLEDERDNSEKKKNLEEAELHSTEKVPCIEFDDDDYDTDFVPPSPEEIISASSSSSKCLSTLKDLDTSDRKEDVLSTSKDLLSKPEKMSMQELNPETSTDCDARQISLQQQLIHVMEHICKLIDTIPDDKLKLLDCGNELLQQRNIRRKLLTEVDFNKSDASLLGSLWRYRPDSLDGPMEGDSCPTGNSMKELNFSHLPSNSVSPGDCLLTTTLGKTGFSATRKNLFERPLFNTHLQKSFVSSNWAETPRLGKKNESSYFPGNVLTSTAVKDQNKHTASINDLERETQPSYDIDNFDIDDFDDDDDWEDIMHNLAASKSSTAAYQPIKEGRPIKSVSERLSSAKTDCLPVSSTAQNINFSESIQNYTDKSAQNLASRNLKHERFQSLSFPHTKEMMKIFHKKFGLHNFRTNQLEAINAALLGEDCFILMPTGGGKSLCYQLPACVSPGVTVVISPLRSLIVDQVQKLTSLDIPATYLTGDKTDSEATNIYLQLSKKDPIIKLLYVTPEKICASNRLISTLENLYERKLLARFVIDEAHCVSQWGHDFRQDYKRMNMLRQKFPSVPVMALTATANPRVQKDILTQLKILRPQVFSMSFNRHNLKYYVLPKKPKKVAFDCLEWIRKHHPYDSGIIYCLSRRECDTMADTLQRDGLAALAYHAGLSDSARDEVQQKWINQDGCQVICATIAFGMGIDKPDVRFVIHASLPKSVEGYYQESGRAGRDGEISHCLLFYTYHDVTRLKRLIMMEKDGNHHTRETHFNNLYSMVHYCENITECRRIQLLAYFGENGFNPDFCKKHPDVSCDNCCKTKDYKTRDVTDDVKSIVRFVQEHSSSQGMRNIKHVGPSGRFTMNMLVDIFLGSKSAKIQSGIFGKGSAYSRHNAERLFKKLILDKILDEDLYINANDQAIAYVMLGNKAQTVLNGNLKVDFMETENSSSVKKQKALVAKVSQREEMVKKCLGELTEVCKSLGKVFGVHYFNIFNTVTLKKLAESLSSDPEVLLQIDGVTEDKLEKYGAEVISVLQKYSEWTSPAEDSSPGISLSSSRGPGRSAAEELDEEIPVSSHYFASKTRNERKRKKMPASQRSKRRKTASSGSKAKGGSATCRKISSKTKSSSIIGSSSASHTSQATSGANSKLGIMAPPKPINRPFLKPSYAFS
WRN helicase inh-1 = WRN helicase (human) inhibition. Potency, µM (series often up to 114 µM), most hits filed as inhibitors. 360,000 tested, 0.46% active. AID 651768. Q14191. WRN helicase unwinding, fluorescent forked duplex, kinetic; further: nearly all actives have a fitted effect of over 55% in size
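WRN at 20 nM final preincubated with compound 15 min at room temperature; reaction started with 100 nM fluorophore/quencher forked duplex oligonucleotide and 2 mM ATP final. Unwinding followed kinetically by red fluorescence (ex 525, em 598 nm).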
RECQ1 inh conf = confirmation of human RECQ1 helicase inhibitors. 610 tested, 28% active. shares compounds with RECQ1 inh-1. Potency, µM (series often up to 229 µM), hits mostly inhibitors. RECQ1 helicase DNA unwinding, fluorescence; further: nearly all actives have a fitted effect of over 45% in size
RECQ1 ADP FP = displaces ADP in a fluorescence polarization counter-screen for RECQ1 hits; shares compounds with RECQ1 inh-1; ADP fluorescence polarization displacement counterscreen; Potency, µM (series often up to 228 µM), usual class: inhibitors; 530 tested, 27% active; AID 2711; further: nearly all actives have a fitted effect of over 45% in size
RECQ1 inh-2 = RECQ1 helicase inhibition confirmed, round 2; AID 504841; recombinant RECQ1 DNA unwinding, red fluorescence; shares compounds with RECQ1 inh-1; 1,100 tested, 15% active; Potency, µM (top dose mostly 119 µM), most hits filed as inhibitors; further: nearly all actives have a fitted effect of over 50% in size
L3MBTL1 inh-2 = blocks human L3MBTL1 methyl-lysine binding. L3MBTL1 methyl-lysine binding inhibition, biochemical qHTS. Potency, µM, usual class: inhibitors. 500 tested, 91% active. AID 540279. shares compounds with L3MBTL1 inh-1; further: nearly all actives have a fitted effect of over 70% in size
L3MBTL1 ctr = AlphaScreen signal inhibition, L3MBTL1 hit counter-screen; shares compounds with L3MBTL1 inh-1; AlphaScreen counterscreen, signal inhibition; Potency, µM (doses to about 57.1 µM), usual class: inhibitors; 500 tested, under 10 active; AID 602224
FEN1 inh-2 = FEN1 inhibition, cherry-pick retest | shares compounds with FEN1 inh-1 | FEN1 flap cleavage, TAMRA/BHQ2 fluorogenic DNA substrate | Potency, µM, most hits filed as inhibitors | 880 tested, 79% active; further: nearly all actives have a fitted effect of over 60% in size
WRN helicase inh-2 = confirmation of human WRN helicase inhibitors; shares compounds with WRN helicase inh-1; WRN helicase DNA unwinding, fluorescence kinetic; Potency, µM (top dose mostly 57.1 µM), usual class: inhibitors; 610 tested, 63% active; AID 720497; further: nearly all actives have a fitted effect of over 65% in size
TO displacement = binds DNA, flagged in WRN inhibitor counterscreen; shares compounds with WRN helicase inh-1; thiazole orange DNA binding displacement, fluorescence; Potency, µM (doses to about 57.1 µM), usual class: inhibitors; 610 tested, 10% active; AID 720499;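 further: drop in dye fluorescence marks compound binding to DNA; nearly all actives have a fitted effect of over 60% in size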
BLM helicase inh-2 = BLM helicase inhibition, WRN selectivity check. shares compounds with WRN helicase inh-1. Recombinant BLM helicase DNA unwinding, red fluorescence. Potency, µM (top dose mostly 57.1 µM), usual class: inhibitors. 610 tested, 60% active; further: nearly all actives have a fitted effect of over 60% in size
A number is an active result; - = inactive; ? = inconclusive; . = no result given; [ ] = remark or other dose. Only some compounds are listed: those with a hit (about 0.99% of all), similar ones and a draw of the others. The call rests on the fitted dose curve; in most records, active means well fitted curve in the direction sought with a large enough effect; inconclusive means small, poorly fitted or top-dose-only effect, or another doubt; inactive means no such curve, though single readings can be large; an effect the other way counts as inactive or inconclusive.

SMILES	L3MBTL1 inh-1	FEN1 inh-1	RECQ1 inh-1	BLM helicase inh-1	WRN helicase inh-1	RECQ1 inh conf	RECQ1 inh-2	WRN helicase inh-2	TO displacement	BLM helicase inh-2	others
Clc1ccccc1C(c1nnnn1Cc1ccco1)N1CCN(Cc2ccco2)CC1 (centres undefined)	-	-	-	-	-	.	.	.	.	.
Cn1cccc1/C=C1\SC(=O)N(CC(=O)Nc2ccc(Cl)cc2)C1=O	-	-	-	-	-	.	.	.	.	.
CC1=CN2C(=N)/C(=C/c3ccc([N+](=O)[O-])o3)C(=O)N=C2S1	35.5µM	56.2µM	28.2µM	-	31.6µM	.	?	.	.	.	L3MBTL1 inh-2=13.4;L3MBTL1 ctr=-;FEN1 inh-2=67.5
CCc1cc2c(=O)[nH]c(-c3ccccn3)nc2s1	?	-	-	-	-	.	.	.	.	.
Cc1nn(CCc2nc(-c3ccco3)cs2)c2[nH]c(=O)cc(C(F)(F)F)c12	35µM	?	14µM	?	35µM	?	?	?	-	22µM	RECQ1 ADP FP=?;L3MBTL1 inh-2=21;L3MBTL1 ctr=-
CCc1cc(=O)oc2cc(C)c(CN3CCCCC3)c(O)c12	13µM	50µM	10µM	18µM	25µM	?	-	?	-	?	RECQ1 ADP FP=63µM
CCn1c(=O)c(C(=O)NNS(=O)(=O)c2ccc(Br)cc2)c(O)c2ccccc21	-	?	?	-	-	.	?	.	.	.
O=C(O)c1cccc2c1-c1ccc(Cl)cc1C2=O	.	-	.	.	-	.	.	.	.	.
Cc1ccc(S(=O)(=O)Cc2ccc(C(=O)O)o2)cc1	.	?	8.9µM	-	45µM	?	?	19µM	-	7.6µM	RECQ1 ADP FP=?
Cc1ccc(-c2csc(NC(=O)/C=C/c3ccco3)c2C(=O)O)cc1	?	-	22µM	?	40µM	?	-	?	-	?	RECQ1 ADP FP=-
O=C1c2ccc3c4c(ccc(c24)C(=O)N1CCCCO)C(=O)N(CCCCO)C3=O	.	?	7.08µM	-	-[11.6 µM]	.	50.1µM	.	.	.	FEN1 inh-2=30.1
COc1cc(/C=N\NC(=O)c2ccc(C)nc2)ccc1OC(=O)c1cccc(F)c1	.	-	.	-	-	.	.	.	.	.
CCC(C(=O)OCC(=O)Nc1ccc2[nH]c(=O)[nH]c2c1)c1ccccc1 (centres undefined)	-	-	.	.	-	.	.	.	.	.
C=CCSC1=N/C(=C\C=C\c2ccco2)C(=O)S1	2.8µM	50µM	13µM	?	32µM	45µM	?	19µM	24µM	5.4µM	RECQ1 ADP FP=14µM
C#CCn1c(=NC(=O)c2ccc(S(=O)(=O)N3CCc4ccccc4C3)cc2)sc2cc(S(N)(=O)=O)ccc21	-	-	-	-	-	-	.	.	.	.	RECQ1 ADP FP=?
CCN(C(=O)Cn1cc(C(=O)C(=O)N2CCOCC2)c2ccccc21)c1ccccc1	.	-	.	-	-	.	.	.	.	.
O=C(CN1CCC(O)(c2ccccc2F)CC1)NCCc1c[nH]c2ccccc12	-	-	-	-	-	.	.	.	.	.
CC/C(=N\Nc1ccnc2cc(Cl)ccc12)c1ccc(O)cc1	.	-	.	-	-	.	.	.	.	.
Cc1noc(NS(=O)(=O)c2ccc(N/C=C\C(=O)c3ccc(Br)cc3)cc2)c1C	-	-	?	-	-	.	-	.	.	.
CSc1nsc(/C=C/Nc2ccc(F)cc2F)c1C#N	?	-	-	-	-	.	.	.	.	.
COc1cc(/C=C2\CCc3c2nc2ccccc2c3C(=O)O)cc(OC)c1OC	4µM	50µM	10µM	14µM	32µM	22µM	?	19µM	?	19µM	RECQ1 ADP FP=-;L3MBTL1 inh-2=1.5;L3MBTL1 ctr=-
Cc1cccc(/C=C2/Sc3ccc(C(=O)NCCN4CCCC4)cc3NC2=O)c1	.	?	.	-	-	.	.	.	.	.
C/C(C/C(C)=C1/SC(=S)NC1=O)=C1\SC(=S)NC1=O	.	13µM	14µM	-	28µM	?	.	3.8µM	-	?	FEN1 inh-2=19
COc1cc(/C=N/N2C(=O)CSC2=S)cc(Br)c1O	31.6µM	79.4µM	35.5µM	-	50.1µM	?	.	.	.	.	FEN1 inh-2=42.6
Cc1ccc(NC(=O)N/C=C/c2ccco2)cc1	?	-	?	-	?	.	?	-	-	14µM
SMILES	L3MBTL1 inh-1	FEN1 inh-1	RECQ1 inh-1	BLM helicase inh-1	WRN helicase inh-1	RECQ1 inh conf	RECQ1 inh-2	WRN helicase inh-2	TO displacement	BLM helicase inh-2	others
CC(C)Nc1ccc(Nc2ccnc3cc4ccccc4cc23)cc1	14.1µM	25.1µM	22.4µM	?	35.5µM	22.4µM	.	.	.	.	RECQ1 ADP FP=-;L3MBTL1 inh-2=21.2;L3MBTL1 ctr=-;FEN1 inh-2=23.9
O=C(O)CC(CCc1ccccc1)OC1OC(CO)C(O)C(O)C1O (centres undefined)	.	7.9µM	3.5µM	-	?	-	.	1.7µM	-	1.5µM	FEN1 inh-2=27
Cc1cccc(C)c1NS(=O)(=O)c1ccc2c(c1)[C@H]1C=CC[C@H]1[C@@H](c1ccc(Cl)cc1)N2	.	-	.	-	.	.	.	.	.	.
COc1ccc2nc(NC(=O)C3CCCN(S(=O)(=O)c4cccc5nsnc45)C3)sc2c1 (centres undefined)	-	-	-	-	-	-	.	.	.	.	RECQ1 ADP FP=-
O=C1c2ccccc2C(=O)N1CCCCc1cn(C[C@H]2CC[C@H](Cn3cc(CCCCN4C(=O)c5ccccc5C4=O)nn3)O2)nn1	-	-	.	.	-	.	.	.	.	.
Cc1ccc(NC(=O)CN2C(=O)S/C(=C/c3ccc(-c4cc(C(=O)O)ccc4C)o3)C2=O)cc1C	.	35µM	14µM	?	22µM	22µM	?	7.6µM	-	5.4µM	RECQ1 ADP FP=?
Cc1ccc(NC(=S)NC(=O)/C=C/c2ccco2)c(O)c1	-	-	?	-	-	.	-	.	.	.
CS(=O)(=O)c1ccc2nc(NC(=O)CC3CCCC3)sc2c1	-	-	-	-	-	.	.	.	.	.
COc1ccccc1N1CCN(C(=O)c2ccc3nc(-c4ccco4)c(-c4ccco4)nc3c2)CC1	28.2µM	-	-	-	-	.	.	.	.	.	L3MBTL1 inh-2=18.9;L3MBTL1 ctr=-
COc1cc(-c2nnc(SCc3cc(=O)oc4cc(O)c(O)cc34)o2)cc(OC)c1OC	.	40µM	1.8µM	10µM	10µM	3.5µM	?	2.4µM	19µM	0.96µM	RECQ1 ADP FP=126µM;FEN1 inh-2=38

Compound activity: PubChem BioAssay, National Center for Advancing Translational Sciences (NCATS)
